Among all 5,500 compounds or so, about 2,000 (36%) were called active. About 18% were inconclusive and are not listed. Cut-off read from the data, not from the text of the source: active = normalized growth mostly below about 0.91 (no sharp cut-off); inconclusive = no clear call, values can overlap the other calls; inactive = mostly above about 0.92. The list shows a part of the results.
Assay: chemical genetic growth profiling, strain panel (AID 1159580);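 note: tested at 20 µM; growth read once vehicle control cultures reached saturation at 30 °C; 1 = growth at the plate median or of vehicle wells; lower values mean less growth of the strain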
Conditions: growth OD

Measured: normalized growth

CCCN(CCC)c1c([N+](=O)[O-])cc(C(F)(F)F)cc1[N+](=O)[O-]
inactive: S. cerevisiae deletion strains, locus YJR075W, strain HOC1, stronger effect = lower value 0.994 | S. cerevisiae deletion strains, locus YKL009W, strain mrt4, stronger effect = lower value 1.03 | S. cerevisiae deletion strains, locus YKL068W, stronger effect = lower value 1.01 | S. cerevisiae deletion strains, locus YKL085W, strain MDH1 (second series), stronger effect = lower value 1 | S. cerevisiae deletion strains, locus YKL085W, strain MDH1, stronger effect = lower value 1 | S. cerevisiae deletion strains, locus YKL160W, strain elf1, stronger effect = lower value 1 | S. cerevisiae deletion strains, locus YKL190W, strain CNB1, stronger effect = lower value 1.01 | S. cerevisiae deletion strains, locus YKR001C, strain vps1, stronger effect = lower value 1.03 | S. cerevisiae deletion strains, locus YKR026C, strain gcn3, stronger effect = lower value 0.97 | S. cerevisiae deletion strains, locus YKR091W, strain srl3, stronger effect = lower value 0.999 | S. cerevisiae deletion strains, locus YLL001W, strain dnm1, stronger effect = lower value 0.999 | S. cerevisiae deletion strains, locus YLL026W, stronger effect = lower value 0.999 | S. cerevisiae deletion strains, locus YLL041C, strain sdh2, stronger effect = lower value 1 | S. cerevisiae deletion strains, locus YLR027C, strain aat2, stronger effect = lower value 1.01 | S. cerevisiae deletion strains, locus YLR039C, strain RIC1, stronger effect = lower value 0.99 | S. cerevisiae deletion strains, locus YLR058C, strain SHM2, stronger effect = lower value 1 | S. cerevisiae deletion strains, locus YLR102C, strain apc9, stronger effect = lower value 1.01 | S. cerevisiae deletion strains, locus YLR113W, strain HOG1, stronger effect = lower value 1.02 | S. cerevisiae deletion strains, locus YLR221C, strain rsa3, stronger effect = lower value 1 | S. cerevisiae deletion strains, locus YLR258W, strain gsy2, stronger effect = lower value 0.984 | S. cerevisiae deletion strains, locus YLR262C, strain YPT6 (second series), stronger effect = lower value 0.989 | S. cerevisiae deletion strains, locus YLR262C, strain YPT6, stronger effect = lower value 1.04 | S. cerevisiae deletion strains, locus YLR268W, strain sec22, stronger effect = lower value 1.02 | S. cerevisiae deletion strains, locus YLR320W, strain mms22, stronger effect = lower value 1.01 | S. cerevisiae deletion strains, locus YLR330W, strain CHS5, stronger effect = lower value 1.02 | S. cerevisiae deletion strains, locus YLR342W, strain FKS1 (second series), stronger effect = lower value 1.04 | S. cerevisiae deletion strains, locus YLR342W, strain FKS1, stronger effect = lower value 1.04 | S. cerevisiae deletion strains, locus YLR357W, strain rsc2, stronger effect = lower value 1.13 | S. cerevisiae deletion strains, locus YLR370C, strain arc18, stronger effect = lower value 1 | S. cerevisiae deletion strains, locus YLR371W, strain rom2, stronger effect = lower value 1.02 | S. cerevisiae deletion strains, locus YLR384C, strain iki3, stronger effect = lower value 1.02 | S. cerevisiae deletion strains, locus YLR418C, strain cdc73, stronger effect = lower value 1 | S. cerevisiae deletion strains, locus YML016C, strain PPZ1, stronger effect = lower value 0.982 | S. cerevisiae deletion strains, locus YML032C, strain rad52, stronger effect = lower value 1.02 | S. cerevisiae deletion strains, locus YML120C, strain ndi1, stronger effect = lower value 0.985 | S. cerevisiae deletion strains, locus YML124C, strain tub3, stronger effect = lower value 1.02 | S. cerevisiae deletion strains, locus YMR058W, strain fet3, stronger effect = lower value 0.989 | S. cerevisiae deletion strains, locus YMR078C, strain ctf18, stronger effect = lower value 1.02 | S. cerevisiae deletion strains, locus YMR125W, strain sto1, stronger effect = lower value 1.01 | S. cerevisiae deletion strains, locus YMR129W, stronger effect = lower value 1.01 | S. cerevisiae deletion strains, locus YMR205C, strain PFK2, stronger effect = lower value 0.977 | S. cerevisiae deletion strains, locus YMR223W, strain ubp8, stronger effect = lower value 1.01 | S. cerevisiae deletion strains, locus YMR231W, strain pep5, stronger effect = lower value 1.01 | S. cerevisiae deletion strains, locus YMR263W, strain SAP30, stronger effect = lower value 0.984 | S. cerevisiae deletion strains, locus YMR307W, strain GAS1, stronger effect = lower value 0.973 | S. cerevisiae deletion strains, locus YNL067W, strain RPL9B, stronger effect = lower value 1.01 | S. cerevisiae deletion strains, locus YNL071W, strain lat1, stronger effect = lower value 1 | S. cerevisiae deletion strains, locus YNL128W, strain TEP1, stronger effect = lower value 1 | S. cerevisiae deletion strains, locus YNL153C, strain GIM3, stronger effect = lower value 0.995 | S. cerevisiae deletion strains, locus YNL183C, strain NPR1, stronger effect = lower value 0.915 | S. cerevisiae deletion strains, locus YNL209W, strain ssb2, stronger effect = lower value 1.02 | S. cerevisiae deletion strains, locus YNL233W, strain BNI4, stronger effect = lower value 0.981 | S. cerevisiae deletion strains, locus YNL248C, strain rpa49, stronger effect = lower value 1.04 | S. cerevisiae deletion strains, locus YNL250W, strain rad50, stronger effect = lower value 1.01 | S. cerevisiae deletion strains, locus YNL271C, strain bni1, stronger effect = lower value 1.01 | S. cerevisiae deletion strains, locus YNL298W, strain CLA4, stronger effect = lower value 1.02 | S. cerevisiae deletion strains, locus YNL307C, strain MCK1, stronger effect = lower value 1.01 | S. cerevisiae deletion strains, locus YNL322C, strain KRE1 (second series), stronger effect = lower value 1 | S. cerevisiae deletion strains, locus YNL322C, strain KRE1, stronger effect = lower value 1 | S. cerevisiae deletion strains, locus YNR049C, strain mso1, stronger effect = lower value 1.02 | S. cerevisiae deletion strains, locus YNR052C, strain pop2, stronger effect = lower value 1.02 | S. cerevisiae deletion strains, locus YOL006C, strain TOP1, stronger effect = lower value 1.01 | S. cerevisiae deletion strains, locus YOL012C, strain htz1 0.879 | S. cerevisiae deletion strains, locus YOL147C, strain pex11, stronger effect = lower value 1.01 | S. cerevisiae deletion strains, locus YOR001W, strain rrp6, stronger effect = lower value 1.01 | S. cerevisiae deletion strains, locus YOR061W, strain CKA2, stronger effect = lower value 1 | S. cerevisiae deletion strains, locus YOR069W, strain VPS5, stronger effect = lower value 0.998 | S. cerevisiae deletion strains, locus YOR070C, strain gyp1, stronger effect = lower value 0.993 | S. cerevisiae deletion strains, locus YOR080W, strain dia2, stronger effect = lower value 1.01 | S. cerevisiae deletion strains, locus YOR083W, strain WHI5, stronger effect = lower value 1.01 | S. cerevisiae deletion strains, locus YOR106W, strain vam3, stronger effect = lower value 1.02 | S. cerevisiae deletion strains, locus YOR136W, strain idh2, stronger effect = lower value 1.02 | S. cerevisiae deletion strains, locus YOR144C, strain elg1, stronger effect = lower value 1.02 | S. cerevisiae deletion strains, locus YOR184W, strain ser1, stronger effect = lower value 1.02 | S. cerevisiae deletion strains, locus YOR231W, strain MKK1, stronger effect = lower value 0.986 | S. cerevisiae deletion strains, locus YOR265W, strain rbl2, stronger effect = lower value 1.01 | S. cerevisiae deletion strains, locus YOR270C, strain vph1, stronger effect = lower value 0.993 | S. cerevisiae deletion strains, locus YOR290C, strain snf2, stronger effect = lower value 0.987 | S. cerevisiae deletion strains, locus YOR316C, strain cot1, stronger effect = lower value 1.01 | S. cerevisiae deletion strains, locus YPL051W, strain arl3, stronger effect = lower value 1.01 | S. cerevisiae deletion strains, locus YPL055C, strain LGE1, stronger effect = lower value 1.06 | S. cerevisiae deletion strains, locus YPL078C, strain atp4, stronger effect = lower value 0.968 | S. cerevisiae deletion strains, locus YPL106C, strain sse1, stronger effect = lower value 1.05 | S. cerevisiae deletion strains, locus YPL240C, strain hsp82, stronger effect = lower value 0.988 | S. cerevisiae deletion strains, locus YPL241C, strain CIN2, stronger effect = lower value 1.01 | S. cerevisiae deletion strains, locus YPL256C, strain CLN2, stronger effect = lower value 0.961 | S. cerevisiae deletion strains, locus YPR119W, strain clb2, stronger effect = lower value 1.01 | S. cerevisiae deletion strains, locus YPR141C, strain kar3, stronger effect = lower value 1 | S. cerevisiae deletion strains, locus YPR163C, strain tif3, stronger effect = lower value 1.02 | S. cerevisiae deletion strains, locus YPR167C, strain met16, stronger effect = lower value 1.01 | S. cerevisiae deletion strains, strain wtn01, stronger effect = lower value 1.02 | S. cerevisiae strains, strain wild type, stronger effect = lower value 1.01

From PubChem BioAssay AID1159580 (chemical genetic matrix, 2015)
